Structures are written as SMILES. Screen size: about 360,000 compounds; about 3,000 (0.83%) were called active. For the sample, actives were picked, then their nearest neighbours and some compounds at random. Unmarked numbers belong to inactive results. Rule as the data show it: active = inhibition above about 50%; inactive = the rest.

For the test, the target named is DNA (cytosine-5)-methyltransferase 1 (Homo sapiens) (UniProt P26358). Put plainly: human DNMT1 methyltransferase inhibitors, primary screen, biochemical, molecular beacon, fluorescence, HinP1I cleavage, uHTS (AID 588458). As to conditions: at 10 µM, stronger effect = higher value.
DNA (cytosine-5)-methyltransferase 1 (Homo sapiens), sequence (P26358 504-1616 limits assumed): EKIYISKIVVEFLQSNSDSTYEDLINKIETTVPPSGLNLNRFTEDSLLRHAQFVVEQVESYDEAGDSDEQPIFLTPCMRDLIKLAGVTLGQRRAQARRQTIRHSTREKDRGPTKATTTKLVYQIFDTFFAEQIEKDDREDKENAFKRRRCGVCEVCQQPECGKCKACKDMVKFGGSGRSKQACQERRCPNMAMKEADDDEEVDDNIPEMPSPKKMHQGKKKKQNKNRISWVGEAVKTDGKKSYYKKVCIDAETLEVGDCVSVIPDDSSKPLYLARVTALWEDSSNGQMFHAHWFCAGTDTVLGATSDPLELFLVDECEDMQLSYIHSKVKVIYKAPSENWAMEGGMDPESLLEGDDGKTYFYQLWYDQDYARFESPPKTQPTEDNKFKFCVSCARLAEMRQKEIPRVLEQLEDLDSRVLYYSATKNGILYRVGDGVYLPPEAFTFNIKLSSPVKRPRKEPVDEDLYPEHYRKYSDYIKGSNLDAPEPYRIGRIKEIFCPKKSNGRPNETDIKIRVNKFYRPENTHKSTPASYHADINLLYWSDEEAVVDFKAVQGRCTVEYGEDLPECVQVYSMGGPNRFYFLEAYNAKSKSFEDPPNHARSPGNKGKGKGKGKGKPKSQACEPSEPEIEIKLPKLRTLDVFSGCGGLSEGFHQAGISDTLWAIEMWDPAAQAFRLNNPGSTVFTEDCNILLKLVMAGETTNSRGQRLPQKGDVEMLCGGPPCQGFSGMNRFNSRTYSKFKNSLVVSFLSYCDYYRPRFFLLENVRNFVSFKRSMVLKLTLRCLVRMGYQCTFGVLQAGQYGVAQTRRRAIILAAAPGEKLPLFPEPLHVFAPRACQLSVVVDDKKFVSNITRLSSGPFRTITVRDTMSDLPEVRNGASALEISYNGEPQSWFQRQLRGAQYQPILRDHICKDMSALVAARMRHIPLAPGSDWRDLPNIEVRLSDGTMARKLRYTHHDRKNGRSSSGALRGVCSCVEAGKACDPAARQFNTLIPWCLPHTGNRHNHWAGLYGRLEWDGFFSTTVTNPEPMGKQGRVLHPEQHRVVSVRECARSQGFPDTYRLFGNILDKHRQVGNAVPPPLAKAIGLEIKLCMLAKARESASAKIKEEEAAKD
Regarding `O=C(Nc1cccc2cccnc12)c1ccc2sc([C@H]3C[C@H](O)[C@@H](CO)O3)nc2c1`, the inhibition (reported as % activation of signal) was -5.28%. For `COc1ccccc1NC(=O)Nc1nnc(Cc2ccc(F)cc2)s1` the value was 9.56%; for `O=C(CCS(=O)(=O)c1ccc(Br)cc1)NCCc1ccc(Cl)cc1`, 68.7% (active); for `CC1(C(=O)NS(=O)(=O)c2ccccc2)CCN1C(=O)Cc1ccc(-c2ccccc2)cc1` (stereo not drawn), 3.68%. Regarding `CC(C)Nc1nnc(SCC(=O)c2c[nH]c3ccccc23)s1`, the inhibition (reported as % activation of signal) is -9.78%. `COCC(=O)N(C)[C@H]1C[C@H]2c3cc(Oc4ccccc4C)ccc3CCN2C(=O)[C@H]1[C@H](C)O`: the inhibition (reported as % activation of signal) was -0.44%. Then `Cc1nc2sc(C(c3ccco3)N3CCC4(CC3)OCCO4)c(O)n2n1` (stereo not drawn), with -3.42%; and `C=C1c2c(Cl)ccc(O)c2C(O)=C2C(=O)[C@]3(O)C(O)=C(C(N)=O)C(=O)[C@@H](N(C)C)[C@@H]3[C@@H](O)C12` (stereo partly drawn), with 94.6% (active).

Regarding `c1ccc(Cc2c(-c3ccco3)nc3c4ccccc4ccn23)cc1`, the inhibition (reported as % activation of signal) is -16.2%. Then `Cc1ccccc1CN1C[C@@H]2C[C@@H](c3cn(C)nc3-c3ccccc3)N3CCC[C@@]23C1=O`, with -7.15%; and `COc1ccccc1C(=O)Nc1ccc(OCC(=O)N2CCCCC2)cc1`, with 5.57%. Then `COc1cc(/C(=C/c2ccccc2)c2ccccc2)c2c(c1)oc1ccccc12`, with 10.2%; and `CN(C)/C=C(/C(=O)c1ccccc1)S(=O)(=O)c1ccc(Cl)cc1`, with -1.72%. For `CCC(C)Cn1c(O)cc2nn(-c3nc4ccccc4s3)c(=O)c-2c1C` (stereo not drawn) the value was 52.2% (active). With `Nc1nnn(CC(=O)N/N=C/c2ccccc2)n1`, the inhibition (reported as % activation of signal) is 0.13%. As to `COc1ccccc1CNS(=O)(=O)c1c(C)[nH]c(C)c1C(=O)N1CCCCC1`, the inhibition (reported as % activation of signal) is 2.18%. Then `COc1ccc(CCc2nnc(CCC(=O)NCc3cnn(-c4ccccc4C)c3)o2)cc1`, with -0.69%; and `CCc1ccc(NC(=O)CS(=O)CC(=O)N2CCN(c3ccccc3F)CC2)cc1` (stereo not drawn), with 1.59%.

For `CC(=O)Nc1ccc(NC(=O)CCCNC(=O)c2ccc(Cl)cc2)cc1`, the inhibition (reported as % activation of signal) is -1.09%. For `CN(Cc1ccc2nsnc2c1)Cc1nc(Cc2cccc(F)c2)no1` the value was 14.7%; for `Cc1cc(O)c(C(=O)/C=C/c2c(F)c(F)c(F)c(F)c2F)c(=O)o1`, 59.4% (active); for `Nc1c(C(=O)O)cnn1-c1ccccc1`, -0.06%. Then `CCc1nnc(NC(=O)c2ccco2)s1`, with 4.22%; and `Cc1ccc(C(=O)NNC(=O)c2cc3cc4ccccc4nc3s2)cc1`, with 54.4% (active). For `O=C(COC(=O)Cc1ccc(Cl)cc1Cl)NCc1ccco1` the value was -2.23%; for `CC(C)(C)NC(=O)CSc1nnc(NC(=O)CCc2ccccc2)s1`, -0.32%. In the case of `Cc1ccc2c(c1)N(CC(=O)N1CCC(C)CC1)C(=O)c1cccnc1O2`, the inhibition (reported as % activation of signal) was -0.74%. Then `N#CCC(=O)Nc1ccc(C(=O)OCC(=O)Nc2sc3c(c2C#N)CCCC3)cc1`, with -11.8%; and `COc1ccc2[nH]c3nc(SCC(=O)NC4CC4)nnc3c2c1`, with 2.16%; and `N#CC(C#N)=CN=c1ccn(Cc2ccc(Cl)cc2Cl)cc1`, with -4.93%.

Turning to `Cc1ccc2nc(-c3ccco3)c(Cc3cccc(Cl)c3)n2c1`, the inhibition (reported as % activation of signal) is -0.88%.

For `Cc1cc(N2CCCC2)ccc1NC(=O)COc1ccc(Cl)cc1`, the inhibition (reported as % activation of signal) was 59.6% (active).

Turning to `CN(Cc1nc2ccc(F)cc2[nH]1)Cc1nc(CC2CC2)no1`, the inhibition (reported as % activation of signal) is 52.1% (active).

For `CCCOc1ccc(F)cc1-c1cc(C(=O)Nc2ccc(F)cc2)[nH]n1`, the inhibition (reported as % activation of signal) was -1.3%. For `O=C(NNc1c2ccccc2nc2ccccc12)c1cc2ccccc2cc1O` the value was -19.2%; for `CC(=O)[C@@]12O[C@@H]1C[C@H]1[C@@H]3CC[C@H]4C[C@@H](O)CC[C@]4(C)[C@H]3CC[C@@]12C`, 1%. In the case of `Cc1cc2nc(-c3ccc(Cl)cc3)c(Cc3cccc(F)c3)n2c(C)c1Br`, the inhibition (reported as % activation of signal) was 37.2%. Then `CC(=O)Nc1ccc(S(=O)(=O)Nc2cc(C)cn(Cc3ccc(C)cc3)c2=O)cc1`, with -4.47%; and `CCCCN1CC(CO)Oc2cccc(F)c2S1(=O)=O` (stereo not drawn), with 0.29%; and `CS(=O)(=O)c1ccc2c(c1)SC1=NC(=O)/C(=C/c3ccco3)C(=N)N12`, with 74.4% (active). `CCOC(=O)Cc1csc(NC(=O)COc2ccc3c(C)cc(=O)oc3c2)n1`: the inhibition (reported as % activation of signal) was -0.49%. For `CCc1ccc(NC(=O)C(=O)NNC(=O)c2cccs2)cc1` the value was 1.5%; for `CCN(CC)S(=O)(=O)c1ccc(N2CC(C(=O)NCc3cccnc3)CC2=O)cc1` (stereo not drawn), 2.78%.

The values above are taken from PubChem BioAssay AID588458 (Sanford-Burnham Center for Chemical Genomics, 2011).
